From ChEMBL document CHEMBL1157539, “Thousands of chemical starting points for antimalarial lead identification” (Nature, 2010) come the findings set out here.

One may read the Inhibition as how much of the control response was suppressed. Read a low Inhibition as a response near the control.

What all share (format): functional
The subject of test [1] is Plasmodium falciparum. The experiment in a line: GSK_TCMDC: Inhibition of Plasmodium falciparum 3D7 in whole red blood cells, using parasite LDH activity as an index of growth. Test compounds present at 2uM.
Test [2] relates to Plasmodium falciparum. The experiment in a line: GSK_TCMDC: Inhibition of Plasmodium falciparum Dd2 in whole red blood cells, using parasite LDH activity as an index of growth. Test compounds present at 2uM.
For another test, the system named is HepG2. The experiment in a line: GSK_TCMDC: Percent inhibition of human HepG2 cell line. Test compounds present at 10uM.

`O=C(O)C(=O)O.Oc1ccccc1CN1CCN(C(c2ccccc2)c2ccccc2)CC1`: the Inhibition was found to be 98% in the test on Plasmodium falciparum [1], 90% in the test with Plasmodium falciparum [2] and 0% in the test on HepG2.

Turning to `COc1ccccc1CCNc1nc(C)cc(N[C@@H](Cc2ccccc2)C(=O)Nc2ccccc2)n1.O=C(O)C(F)(F)F`, the Inhibition in the test with Plasmodium falciparum [1] came to 100%; with Plasmodium falciparum [2], 86%; with HepG2, 30%.

For `FC(F)(F)c1ccc2[nH]c(-c3ccc(-c4cccc(CN5CCCCC5)c4)cc3)nc2c1.O=C(O)C(F)(F)F`, the Inhibition in the test on Plasmodium falciparum [1] was found to be 100%; with Plasmodium falciparum [2] it was 99%; with HepG2, 22%.

Take `Cc1cnc(C[S+]([O-])c2nc3cc(C(F)(F)F)ccc3[nH]2)cc1OCc1ccccc1` (stereo not drawn): the Inhibition with Plasmodium falciparum [1] worked out at 93%; in the test with Plasmodium falciparum [2], 76%; with HepG2, 0%.

For the molecule `COCCN1CCC(CN(C)CC(C)(C)c2nc(-c3ccc(Cl)c(O)c3)c(-c3ccncc3)[nH]2)CC1.Cl`, the Inhibition in the test on Plasmodium falciparum [1] amounted to 94%; with Plasmodium falciparum [2] it was 10%; in the test with HepG2 it was 0%.

Consider `C=CC[C@H](C[C@H](O)[C@H](Cc1ccccc1)NC(=O)c1ccc(-c2cccnn2)cc1)C(=O)NC1CCCCC1`, for which the Inhibition with Plasmodium falciparum [1] worked out at 83%; with Plasmodium falciparum [2], 0%; in the test with HepG2, 2%.

Regarding `O=C(Nc1cccc(-c2nn3ncccc3c2-c2ccnc(Nc3cccc(C(F)(F)F)c3)n2)c1)c1c(F)cccc1F`, the values for the Inhibition in the test on Plasmodium falciparum [1], with Plasmodium falciparum [2] and in the test with HepG2 were 97%, 68% and 49%, respectively.

For `CCCCCOc1ccc(C(O)C(CN2CCCCC2)c2ccccc2)cc1.Cl` (stereo not drawn), the Inhibition in the test with Plasmodium falciparum [1] is 98%; in the test on Plasmodium falciparum [2], 95%; in the test on HepG2 it was 11%.

For `COC(=O)c1ccc2nc(-c3ccc(/C=C/C(=O)NCc4ccc(Cl)c(Cl)c4)cc3)[nH]c2c1`, the Inhibition in the test on Plasmodium falciparum [1] is given as 81%; in the test on Plasmodium falciparum [2] it was 3%; in the test on HepG2, 13%.

With `CN1CCN(CCCN(Cc2ccc(-c3cccc(CNCc4ccc5c(c4)OCO5)c3)cc2)C(=O)NCCc2ccccc2)CC1.O=C(O)C(F)(F)F`, the results for the Inhibition in the test on Plasmodium falciparum [1], in the test with Plasmodium falciparum [2] and with HepG2 were 98%, 85% and 36%, respectively.

For the molecule `Cc1ccc(F)cc1S(=O)(=O)Nc1ccc(CCN2CCC(N3CCCCC3)CC2)cc1`, the Inhibition in the test on Plasmodium falciparum [1] is 99%; in the test with Plasmodium falciparum [2] it was 15%; in the test with HepG2 it was 25%.

With `CCOC(=O)N(C)/N=C/[C@H](CCc1ccccc1)NC(=O)[C@H](CC(C)C)NC(=O)c1cc2cccc(OC)c2o1`, the Inhibition was found to be 86% in the test with Plasmodium falciparum [1], 70% with Plasmodium falciparum [2] and 2% with HepG2.

Turning to `Oc1ccc(Nc2nc(NCc3ccco3)c3ccccc3n2)cc1`, the Inhibition with Plasmodium falciparum [1] turned out to be 100%; with Plasmodium falciparum [2], 78%; in the test with HepG2, 7%.

Take `CCC1CN2CCc3c([nH]c4ccc(OC)cc34)C2CC1CC1NCCc2cc(OC)c(OC)cc21.Cl` (stereo not drawn): the Inhibition amounted to 100% in the test with Plasmodium falciparum [1], 21% with Plasmodium falciparum [2] and 17% in the test with HepG2.

Turning to `Cc1nn(-c2ccccc2)nc1C(=O)NC1CCN(CCNC(=O)c2ccc(Cl)c(Cl)c2)CC1.O=C(O)C(F)(F)F`, the Inhibition with Plasmodium falciparum [1] came out at 89%; in the test with Plasmodium falciparum [2], 5%; with HepG2, 15%.

On to `CCN1CCC(N(Cc2ccc(-c3ccc(C(F)(F)F)cc3)cc2)C(=O)Cn2c(CCc3cccc(F)c3F)cc(=O)c3c2CCCC3)CC1.O=C(O)C(O)C(O)C(=O)O`, for which the values for the Inhibition in the test with Plasmodium falciparum [1], with Plasmodium falciparum [2] and in the test on HepG2 were 100%, 96% and 55%, respectively.

In the case of `O=C(O)C(F)(F)F.O=c1cc(N2CCCNCC2)c(Cl)nn1Cc1ccc(NS(=O)(=O)c2ccc(Oc3ccccc3)cc2)cc1`, the Inhibition in the test with Plasmodium falciparum [1] is listed as 98%; in the test on Plasmodium falciparum [2] it was 0%; in the test with HepG2 it was 0%.

`Cc1cccc2nc(-c3ccc(-c4ccc(CN5CCN(CC6CCCN(C)C6)CC5)cc4)s3)[nH]c12.O=C(O)C(F)(F)F` (stereo not drawn): the Inhibition in the test on Plasmodium falciparum [1] came to 100%; in the test with Plasmodium falciparum [2], 99%; in the test on HepG2, 63%.

With `CCCCc1ccc(-c2c(N)nc(N)nc2CC)cc1`, the Inhibition is 95% in the test on Plasmodium falciparum [1], 0% in the test on Plasmodium falciparum [2] and 63% with HepG2.

Consider `O=C(Nc1nc2cc(S(=O)(=O)NCCc3cccc(F)c3)ccc2n1CCCn1ccnc1)c1ccc(Cl)cc1.O=C(O)C(F)(F)F`, for which the Inhibition in the test on Plasmodium falciparum [1] was determined as 90%; in the test with Plasmodium falciparum [2], 8%; in the test on HepG2, 0%.

Regarding `COc1ccc(S(=O)(=O)N(c2cc(Br)cc3c2OCC3)S(=O)(=O)c2ccc(OC)c(N3CCN(C)CC3)c2)cc1N1CCN(C)CC1`, the Inhibition with Plasmodium falciparum [1] stood at 81%; in the test with Plasmodium falciparum [2], 98%; in the test on HepG2, 67%.
